# Assay results published in PubChem BioAssay (NCI).
# “And” between values parts separate entries of the source, which are not always exact repeats. Identical values can stand only once. The panel holds about 83,000 compounds, 20% with a hit somewhere; the sample as a whole holds those more often.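 Single-concentration screen, 48 h exposure, 96-well plates. Endpoint: percent growth. Below 10 = active.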 The source made the active and inactive calls.
# Tested on: HCT-116 colon
# Experiment: NCI-60 one-dose screen, 48 h (100 = growth as untreated, 0 = no growth, -100 = all killed)
# Settings: 10 µM unless noted
row,SMILES,growth
1,CCCCCCCCCCCCCCCCC(C(=O)O)C(O)(CC(=O)O)C(=O)O (centres undefined),105% (inactive) and -35.5% (active)
2,CCCCCCCCCCCCCCCc1ccc(N)c(OC2OC(CO)C(O)C(O)C2O)c1 (centres undefined),87.7% (inactive)
3,O=C(CO)C(O)C(O)C(O)C(O)CO (centres undefined),99.7% (inactive) and 97.4% (inactive)
4,O=C(Cc1ccccc1)c1ccc(O)c(Cl)c1,27% (inactive)
5,NC(Cc1c[nH]c2ccccc12)C(=O)O (centres undefined),91.4% (inactive) and 86.7% (inactive)
6,O=C(O)/C=C\C(=O)Nc1cccc2ccccc12,103% (inactive) and 101% (inactive)
7,O=C(/C=C/c1ccccc1)c1ccccc1,6.71% (active)
8,OC1COC(OCc2ccccc2)C(O)C1O (centres undefined),99.6% (inactive)
9,CC[C@H](CC[C@@H](C)[C@H]1CC[C@H]2[C@@H]3CC=C4C[C@@H](O)CC[C@]4(C)[C@H]3CC[C@]12C)C(C)C,94.6% (inactive) and 105% (inactive)
10,CC1=C/C(O)CC(=O)Cc2nc(co2)C(=O)N2CCC=C2C(=O)OC(C(C)C)C(C)/C=C\C(=O)NC/C=C\1 (centres undefined),34.3% (inactive)
11,COc1ccc(C(=O)CC(c2ccccc2)C(C#N)c2ccccc2)cc1 (centres undefined),91.2% (inactive)
12,CCCCOC(=O)/C=C\C(=O)NC(N)=O,80.1% (inactive)
13,CC(C)NC(=O)N/C=C(\C#N)C(N)=O,90.9% (inactive)
14,CC1CCC2(OC1)OC1CC3C4CC=C5CC(O)CCC5(C)C4CCC3(C)C1C2C (centres undefined),92.2% (inactive)
15,CCCCNc1ccc(Nc2ccccc2)cc1,47.9% (inactive)
16,Cn1cnc([N+](=O)[O-])c1Sc1ncn[nH]1,101% (inactive)
17,CCc1cc(C)cc(O)c1,98.2% (inactive)
18,CCCCOc1ccc(Nc2cc(Cl)ccc2C(=O)O)cn1,93.7% (inactive) and 92.4% (inactive)
19,Nc1ncnc2c1ncn2C1OC(COP(=O)(O)O)C(O)C1O (centres undefined),108% (inactive)

row,SMILES,growth
1,CC1CCC(C(C)C)C(NNC(N)=O)C1 (centres undefined),99.5% (inactive)
2,COc1ccc(N/C=C/C2=[N+](C)c3ccccc3C2(C)C)c(OC)c1,88.8% (inactive)
3,O=C1OC(c2ccccc2)=N/C1=C\c1ccccc1,102% (inactive)
4,C/C(=C\c1ccccc1)c1ccccn1,101% (inactive)
5,COc1cc(C(O)C2C(=O)OCC2C2(c3ccc4c(c3)OCO4)SCCCS2)cc(OC)c1OC (centres undefined),91.7% (inactive)
6,CC1(C)COC(=S)N1,105% (inactive)
7,Brc1ccc(SSc2ccc(Br)cc2)cc1,56.6% (inactive)
8,CC(C)(O)C(=O)O,100% (inactive)
9,O=[N+]([O-])c1cccc(SSc2cccc([N+](=O)[O-])c2)c1,94% (inactive)
10,OCCN1CCCCCCC1,97.1% (inactive)
11,c1ccc(-c2nc3ccccc3s2)cc1,97.3% (inactive)
12,CCOC(=O)c1c(C)cc(=O)oc1C,95.4% (inactive)
13,CC(=O)NCC(=O)c1ccc([N+](=O)[O-])cc1,106% (inactive)
14,Fc1ccc([I+]c2ccc(F)cc2)cc1,32.9% (inactive)
15,Cc1cc2ccccc2cn1,99% (inactive) and 108% (inactive)
16,O=c1n(CC2CO2)c(=O)n(CC2CO2)c(=O)n1CC1CO1 (centres undefined),73.9% (inactive)
17,Nc1ccc2c(O)cc(S(=O)(=O)O)cc2c1,93.8% (inactive) and 94% (inactive)
18,O=C1CSC2=NCCN12,82.7% (inactive) and 63.8% (inactive)
19,O=C1c2c(O)ccc(O)c2C(=O)c2c(NCCNCCO)ccc(NCCNCCO)c21,-20.2% (active) and -44.9% (active)

# Tested on: HCC-2998 colon
# Experiment: as above
# Settings: 10 µM unless noted
row,SMILES,growth
1,CCCCCCCCCCCCCCCCC(C(=O)O)C(O)(CC(=O)O)C(=O)O (centres undefined),96.9% (inactive)
2,CCCCCCCCCCCCCCCc1ccc(N)c(OC2OC(CO)C(O)C(O)C2O)c1 (centres undefined),9.53% (active)
3,O=C(CO)C(O)C(O)C(O)C(O)CO (centres undefined),109% (inactive) and 119% (inactive)
4,O=C(Cc1ccccc1)c1ccc(O)c(Cl)c1,43.4% (inactive)
5,NC(Cc1c[nH]c2ccccc12)C(=O)O (centres undefined),103% (inactive) and 101% (inactive)
6,O=C(O)/C=C\C(=O)Nc1cccc2ccccc12,118% (inactive) and 96.8% (inactive)
7,O=C(/C=C/c1ccccc1)c1ccccc1,120% (inactive)
8,CC[C@H](CC[C@@H](C)[C@H]1CC[C@H]2[C@@H]3CC=C4C[C@@H](O)CC[C@]4(C)[C@H]3CC[C@]12C)C(C)C,108% (inactive)
9,CC1=C/C(O)CC(=O)Cc2nc(co2)C(=O)N2CCC=C2C(=O)OC(C(C)C)C(C)/C=C\C(=O)NC/C=C\1 (centres undefined),118% (inactive)
10,COc1ccc(C(=O)CC(c2ccccc2)C(C#N)c2ccccc2)cc1 (centres undefined),99.1% (inactive)
11,CCCCOC(=O)/C=C\C(=O)NC(N)=O,108% (inactive)
12,CC(C)NC(=O)N/C=C(\C#N)C(N)=O,97.5% (inactive)
13,CC1CCC2(OC1)OC1CC3C4CC=C5CC(O)CCC5(C)C4CCC3(C)C1C2C (centres undefined),112% (inactive)
14,CCCCNc1ccc(Nc2ccccc2)cc1,92% (inactive)
15,CCc1cc(C)cc(O)c1,104% (inactive)
16,CCCCOc1ccc(Nc2cc(Cl)ccc2C(=O)O)cn1,95.4% (inactive)
17,Nc1ncnc2c1ncn2C1OC(COP(=O)(O)O)C(O)C1O (centres undefined),104% (inactive)
18,CC1CCC(C(C)C)C(NNC(N)=O)C1 (centres undefined),91.8% (inactive)

row,SMILES,growth
1,COc1ccc(N/C=C/C2=[N+](C)c3ccccc3C2(C)C)c(OC)c1,98.4% (inactive)
2,O=C1OC(c2ccccc2)=N/C1=C\c1ccccc1,96.6% (inactive)
3,C/C(=C\c1ccccc1)c1ccccn1,117% (inactive)
4,COc1cc(C(O)C2C(=O)OCC2C2(c3ccc4c(c3)OCO4)SCCCS2)cc(OC)c1OC (centres undefined),98.5% (inactive)
5,CC1(C)COC(=S)N1,106% (inactive)
6,Brc1ccc(SSc2ccc(Br)cc2)cc1,93.5% (inactive)
7,CC(C)(O)C(=O)O,119% (inactive)
8,O=[N+]([O-])c1cccc(SSc2cccc([N+](=O)[O-])c2)c1,108% (inactive)
9,OCCN1CCCCCCC1,100% (inactive)
10,c1ccc(-c2nc3ccccc3s2)cc1,97.2% (inactive)
11,CCOC(=O)c1c(C)cc(=O)oc1C,103% (inactive)
12,CC(=O)NCC(=O)c1ccc([N+](=O)[O-])cc1,109% (inactive)
13,Fc1ccc([I+]c2ccc(F)cc2)cc1,71.7% (inactive)
14,Cc1cc2ccccc2cn1,112% (inactive) and 118% (inactive)
15,O=c1n(CC2CO2)c(=O)n(CC2CO2)c(=O)n1CC1CO1 (centres undefined),94.8% (inactive)
16,Nc1ccc2c(O)cc(S(=O)(=O)O)cc2c1,88.6% (inactive) and 107% (inactive)
17,O=C1CSC2=NCCN12,96.9% (inactive) and 107% (inactive)
18,O=C1c2c(O)ccc(O)c2C(=O)c2c(NCCNCCO)ccc(NCCNCCO)c21,-88.5% (active)
